Laboratory results as given in ChEMBL document CHEMBL4513216, “Probing the Open Global Health Chemical Diversity Library for Multistage-Active Starting Points for Next-Generation Antimalarials” (ACS Infect Dis, 2020).
Among all 69,000 compounds or so, about 8,600 (12%) showed an effect of 50% or more. The sample holds strong results, similar compounds and a random draw of the others, so the mix is not that of the screen.

These molecules were tested on Plasmodium berghei (assay: Screen against P. berghei liver stage (PbLuc), transformed with Luciferase, at 10uM). Details: tested at 10 uM.
Assay type: functional, HepG2

Structure (SMILES)	INHIBITION
O=C(CC1[C@H]2CN(c3ncccn3)C[C@@H]12)Nc1cccnc1 (some centres undefined)	13.7%
COc1cc(N2CC[C@H](O)[C@@H]2Cc2ccccc2)ncn1	75.4%
CCOc1ccc(-n2nc(C)c(CC(C)=O)c2C)cc1C(N)=O	52.8%
O=C(O)CC(NC(=O)CCCc1cccs1)c1ccc(F)cc1 (centres undefined)	18.4%
O=C(C1CC=CC1)N1CCC2(CC1)CNCCO2	29%
Cc1cc(CN2C[C@@H](N3CCN(C)CC3)[C@H]3OCCC[C@H]32)oc1C	-30%
CCc1csc(NC(=O)Nc2c(C)n[nH]c2C)n1	-1.79%
COCCOc1cc(C)ccc1NC(=O)N(C)Cc1cnn(C)c1	-58%
COCCN1CCN(Cc2ccc(Cl)cc2)[C@H]2CS(=O)(=O)C[C@H]21	52.1%
O=C(C1CC(F)(F)C1)N1C[C@@H]2CN(CC3CCCC3)CCO[C@@H]2C1	20.6%
CCOC(=O)c1cnn(-c2cc(Oc3ccccc3C)ncn2)c1N	-35.9%
CCc1n[nH]c(C2CN(C(=O)c3nc(C)ncc3Cl)CCO2)n1 (centres undefined)	37.5%
O=C1N(Cc2cccc(F)c2F)CCCC1(O)CNCC1CCCCC1 (centres undefined)	69.1%
COc1ccccc1C(C)(C)NC(=O)c1ccc(F)c(NC(C)=O)c1	-47%
Cc1sc(NC(=O)CCC(=O)O)c(C(N)=O)c1-c1ccc(Cl)cc1Cl	41.6%
O=S1(=O)NC2(CCCN(Cc3ccc(Cl)cc3)C2)COc2ccccc21 (centres undefined)	27.5%
COCCN(C)C[C@@H]1CN(C(=O)c2ccc(C)c(Cl)c2)C[C@@H]1CO	13.1%
Cc1nn(Cc2ccc(F)cc2)c2[nH]nc(N)c12	78.2%
c1cnc(Nc2cc(CCC3CCCNC3)ccn2)cn1 (centres undefined)	-26.2%
Cc1ccc(C(=O)N2C[C@@H]3CCCO[C@@H]3[C@H](N(C)Cc3ccco3)C2)o1	-7.59%
Cc1ccc(O)c(CN2CCc3nc(-c4cccnc4)nc(O)c3C2)c1	32.8%
COCCN1CCN(c2ccc(C)nn2)Cc2cccnc21	-2.03%
Cc1ccsc1[C@@H]1CCN(C(=O)CCc2nc3ccccc3[nH]2)C[C@H]1O	-27.5%

Structure (SMILES)	INHIBITION
COCCC(=O)Nc1ccnc(Oc2ccccc2)c1	-30%
OCCN(Cc1ccccc1)Cc1nc(-c2ccc3c(c2)OCO3)no1	35.1%
Cc1oc(C)c(C(=O)NCc2cccc(C(N)=O)c2)c1C	-39.7%
N#Cc1ccc(CN2CCN(c3cncc(Cl)n3)CC2=O)cc1	-5.33%
CC(C)c1noc(C(C)N2CCN(Cc3cccnc3)CC2)n1 (centres undefined)	15.5%
Cc1nc2cc(O)nn2c(C)c1CCC(=O)N(C)CCC(C)C	-57.5%
COc1cccc(SCC(=O)N2CCC(N3CCCC(O)C3)CC2)c1 (centres undefined)	64.9%
Cc1c[nH]nc1C1CN(c2ncccn2)CCO1 (centres undefined)	14.575%
Cc1ccc(OCc2occc2C(=O)O)cc1	64.1%
CN(C)CC1CN(Cc2nnc(C(C)(C)C)o2)CCO1 (centres undefined)	-104%
O=C(NCC1CC1)C12CC(CN1Cc1nccs1)C2	82.2%
Cn1nc(CN2CCCCC2)c2c1CN(C(=O)Nc1cccc(F)c1)C2	79.6%
COCCn1cc(CC(=O)Nc2c(C)nn(C)c2C)c2ccccc21	37.8%
CC(=O)N1CCC2(CC1)CC(NS(C)(=O)=O)c1ccccc1O2 (centres undefined)	25.9%
Cc1nc(CN2CCC(N(C)Cc3nnc(C4CC4)n3C)C2)oc1C (centres undefined)	16.8%
CC(=O)N1CCCCC[C@@H]2[C@@H]1[C@H](c1cccc(F)c1)CN2C(C)=O	20.1%
C[C@@H]1CN(c2ccc(C#N)cn2)CC[C@@]1(O)C1CCOCC1	24.76%
Cc1noc(C)c1-c1cc(CCC2CN(C(=O)CN)CCO2)ncn1 (centres undefined)	-7.005%
NC(=O)C1CCN(C(=O)CCSCc2ccccc2)CC1	17.2875%
Cc1ccc(Oc2ncccc2C(=O)N(C)CCCN(C)C)cc1	30.3%
Fc1ccccc1Oc1nccnc1C1CCN(C2CCOCC2)CC1	25.8%
Cc1ccc(NCc2cc(C#N)ccc2F)cc1-n1nnnc1C	-3.83%
CN(C)CCNc1c(-c2ccccc2)c(=O)c1=O	-20.1%

Structure (SMILES)	INHIBITION
O=C(O)C1CN(c2cncc(Cc3ccccc3)n2)C1	8.35%
CN(C)c1cccc(C(=O)Nc2ccn(CCc3ccncc3)n2)c1	40.7%
O=C(NCCCc1nc(=O)[nH][nH]1)Nc1ccc(Cl)cc1	23.9%
CN(C)c1ncc(-c2cncnc2)c(C2CNCCO2)n1 (centres undefined)	20.6%
CC1=C(C(N)=O)C(c2cn(C)nc2C)N2C(=O)CSC2=N1 (centres undefined)	-20.5%
c1cnnc(N2CCCC(NCc3cccc4c3OCCO4)C2)c1 (centres undefined)	-12.2%
Cc1cnn(C2CCCN(C(=O)CCc3cscn3)C2)c1 (centres undefined)	33.7%
O=C(NC1CC1)[C@H]1C[C@@H]2CCN(Cc3ccc4c(c3)OCO4)C[C@@H]2O1	61.1%
Cn1ccc(C(=O)N2CCC[C@]3(C[C@@H](OCc4ccccn4)CO3)C2)n1	40.9%
O=C([C@H]1C[C@H]2OCC[C@H]2N(CCc2ccccc2)C1)N1CCCCO1	-0.569%
Cc1cccnc1CN1CC[C@@](C)(O)[C@H](Oc2ccccc2)C1	24.4%
CN(C)S(=O)(=O)N1CCC(c2c(C(N)=O)sc3ccccc23)C1 (centres undefined)	-11.4%
CN(C)C(=O)c1cc2c(nc1NCC1CC1)CCN(CC1CC1)CC2	38.2%
Fc1ccccc1CN1C[C@@H]2OCCN(c3ncccn3)[C@@H]2C1	42.7%
Cc1cc(Cl)ccc1S(=O)(=O)NCC(C)N1CCN(C)CC1 (centres undefined)	68.3%
CC(C)(CO)Nc1cc(-c2cn[nH]c2)ncn1	56%
CO[C@@H]1CC[C@@H](NS(=O)(=O)c2cn(C)nc2C)[C@H]1O	33.8%
CC(C)c1noc(CN(Cc2ccccc2)C2CC2)n1	54.5%
CC(C)CCNC(=O)c1ccc(Cl)c(NS(C)(=O)=O)c1	54.4%
Cc1ccc(F)c(NCc2ccc(C(=O)N(C)C)[nH]2)c1	-17.9%
Cc1nc(Nc2ncccn2)cc(C2CCCN2C2CCOCC2)n1 (centres undefined)	15.4%
Cc1ccc(NC2COC3(CCN(CC(C)C)CC3)C2)nn1 (centres undefined)	46.7%
Cc1ccc(-c2noc(CN3CCC(N4CCNC4=O)CC3)n2)cc1	86.8%
